Most compounds without a hit are left out; they make up all but 11% or so of the library.
JMJD2A Tudor: inhibitors of human JMJD2A Tudor domain; O75164; AlphaScreen JMJD2A-Tudor / H3K4me3 peptide binding; Potency, µM (highest dose often 114 µM), most hits filed as inhibitors; 390,000 compounds, 4.4% hits; AID 504339; further: nearly all actives have a fitted effect of over 50% in size
BAZ2B inh: inhibitors of human BAZ2B bromodomain. Potency, µM (series often up to 114 µM), actives largely listed as inhibitors. 360,000 compounds, 4.4% hits. Q9UIF8. AlphaScreen BAZ2B-H3K14Ac peptide displacement; further: nearly all actives have a fitted effect of over 60% in size
Target sequence (Q9UIF8 whole entry, looked up): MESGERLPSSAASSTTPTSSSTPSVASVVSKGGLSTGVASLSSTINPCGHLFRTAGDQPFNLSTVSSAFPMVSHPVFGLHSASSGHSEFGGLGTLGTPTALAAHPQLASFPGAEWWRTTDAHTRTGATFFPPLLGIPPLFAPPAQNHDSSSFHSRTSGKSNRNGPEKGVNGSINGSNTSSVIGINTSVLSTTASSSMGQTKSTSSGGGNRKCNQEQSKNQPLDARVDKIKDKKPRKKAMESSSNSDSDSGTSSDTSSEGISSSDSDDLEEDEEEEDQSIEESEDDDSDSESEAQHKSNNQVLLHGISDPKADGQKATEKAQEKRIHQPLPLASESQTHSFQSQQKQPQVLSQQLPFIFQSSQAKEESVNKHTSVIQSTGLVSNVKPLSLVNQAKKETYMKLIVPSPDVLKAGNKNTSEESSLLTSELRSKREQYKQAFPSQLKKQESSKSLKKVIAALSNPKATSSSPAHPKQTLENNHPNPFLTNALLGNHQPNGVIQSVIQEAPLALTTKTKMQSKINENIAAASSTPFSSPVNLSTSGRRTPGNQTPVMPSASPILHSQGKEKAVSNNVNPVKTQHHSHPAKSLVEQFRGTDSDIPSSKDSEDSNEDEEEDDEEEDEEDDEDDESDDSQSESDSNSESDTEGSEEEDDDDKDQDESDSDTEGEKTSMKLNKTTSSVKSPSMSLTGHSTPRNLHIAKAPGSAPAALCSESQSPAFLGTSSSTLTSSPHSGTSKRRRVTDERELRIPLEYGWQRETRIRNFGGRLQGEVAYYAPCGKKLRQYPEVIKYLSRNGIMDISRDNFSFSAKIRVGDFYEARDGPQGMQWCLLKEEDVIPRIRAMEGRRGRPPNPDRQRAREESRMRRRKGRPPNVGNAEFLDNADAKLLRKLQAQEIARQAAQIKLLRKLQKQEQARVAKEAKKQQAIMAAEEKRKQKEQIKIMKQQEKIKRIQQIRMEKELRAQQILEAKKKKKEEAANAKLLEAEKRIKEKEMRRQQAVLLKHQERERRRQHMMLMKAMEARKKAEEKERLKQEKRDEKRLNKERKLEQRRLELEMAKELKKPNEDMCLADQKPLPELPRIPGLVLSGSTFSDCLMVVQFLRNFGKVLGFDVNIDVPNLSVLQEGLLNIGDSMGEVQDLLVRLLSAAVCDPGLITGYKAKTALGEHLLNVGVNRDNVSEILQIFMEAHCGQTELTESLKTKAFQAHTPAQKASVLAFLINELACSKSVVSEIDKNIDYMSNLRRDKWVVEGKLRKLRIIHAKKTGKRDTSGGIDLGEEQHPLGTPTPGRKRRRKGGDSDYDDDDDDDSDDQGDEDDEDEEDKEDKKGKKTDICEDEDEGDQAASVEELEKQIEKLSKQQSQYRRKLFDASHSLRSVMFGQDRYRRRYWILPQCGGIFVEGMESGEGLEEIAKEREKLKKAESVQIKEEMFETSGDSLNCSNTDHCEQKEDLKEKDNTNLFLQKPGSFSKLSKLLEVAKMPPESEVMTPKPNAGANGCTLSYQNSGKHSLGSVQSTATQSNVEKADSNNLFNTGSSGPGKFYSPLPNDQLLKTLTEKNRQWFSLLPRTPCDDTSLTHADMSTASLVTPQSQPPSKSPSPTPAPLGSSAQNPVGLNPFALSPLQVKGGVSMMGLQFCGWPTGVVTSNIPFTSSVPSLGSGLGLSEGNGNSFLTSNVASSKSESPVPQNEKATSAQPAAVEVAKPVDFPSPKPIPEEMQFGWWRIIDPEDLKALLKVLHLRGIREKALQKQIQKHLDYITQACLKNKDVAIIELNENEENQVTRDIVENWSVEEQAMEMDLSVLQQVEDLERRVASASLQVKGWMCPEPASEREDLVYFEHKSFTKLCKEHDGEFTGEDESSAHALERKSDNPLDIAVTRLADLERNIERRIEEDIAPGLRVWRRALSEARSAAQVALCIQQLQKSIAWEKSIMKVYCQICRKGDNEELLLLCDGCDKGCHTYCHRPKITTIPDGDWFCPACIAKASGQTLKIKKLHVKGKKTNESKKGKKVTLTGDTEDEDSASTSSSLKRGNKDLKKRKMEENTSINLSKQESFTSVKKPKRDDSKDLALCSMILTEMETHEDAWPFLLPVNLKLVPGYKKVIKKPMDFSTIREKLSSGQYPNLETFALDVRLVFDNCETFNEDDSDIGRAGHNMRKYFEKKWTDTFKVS
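AlphaScreen displacement of biotin-H3(5-23)K14Ac peptide (50 nM final) from BAZ2B (50 nM final) in PBS pH 7.4, 0.01% Tween-20; complex preformed 30 min RT, then compounds (top 110 uM) 30 min RT, beads 20 min dark.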
HP1b chromo inh: HP1-beta chromodomain-methylated histone interaction inhibition. P83916. AlphaScreen HP1-beta / biotin-H3K9me3 peptide binding. Potency, µM (titrated, usually from 114 µM), usual class: inhibitors. 390,000 compounds, 0.56% hits; further: nearly all actives have a fitted effect of over 70% in size
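Compound inhibition of the preformed complex between 50 nM HP1-beta and 50 nM biotinylated H3K9me3 peptide was read by AlphaScreen. Buffer was PBS pH 7.4 with 0.01% Tween-20. Incubations ran 30 min at room temperature, with 10 ug/mL donor/acceptor beads.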
L3MBTL1 block: blocks human L3MBTL1; Q9Y468; AlphaScreen L3MBTL1–H3K9me1 peptide binding; Potency, µM (titrated, usually from 57.1 µM), actives largely listed as inhibitors; 230,000 compounds, 0.66% hits; AID 485360; further: nearly all actives have a fitted effect of over 60% in size
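L3MBTL1 50 nM + b-AHA-H3(1-15)K9me1 75 nM, 30 min RT; compound added, 30 min RT; streptavidin donor/Ni-chelate acceptor beads 10 ug/mL each final, 30 min RT dark; AlphaScreen read.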
G9a block: inhibitors of human histone lysine methyltransferase G9a; Q96KQ7; AID 504332; 350,000 compounds, 8.8% hits; Potency, µM (highest dose often 102 µM), hits mostly inhibitors; G9a H3K9 monomethylation, AlphaScreen, 2 h; further: nearly all actives have a fitted effect of over 75% in size
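Quantitative HTS format: methyltransferase activity on a biotin-tagged H3K9 peptide is measured by AlphaScreen, using a rabbit anti-monomethyl-H3K9 antibody with streptavidin donor and anti-IgG acceptor beads. Final levels are 20 nM enzyme, 500 nM peptide, 20 uM SAM; 2 h RT.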
Hits are given with their value; . = inactive; ? = inconclusive; / = no result given; ! = a repeat was not active; [ ] = dose if it differs, or a comment. The call rests on the fitted dose curve; in most records, active means well fitted inhibition curve with a large enough effect; inconclusive means small, poorly fitted or top-dose-only effect; inactive means no such curve, though single readings can be large or run the other way.

SMILES	JMJD2A Tudor	BAZ2B inh	HP1b chromo inh	L3MBTL1 block	G9a block
CN(C)c1c([N+](=O)[O-])cc(N2C(=O)C=CC2=O)cc1[N+](=O)[O-]	8.91µM	/	14.1µM	/	/
C[N+]1([O-])CCC[C@@H]1c1cccnc1 (stereo partly specified)	/	/	/	/	.
CSc1ncc(Cl)c(C(=O)O)n1 (tested in a mixture with another compound)	79.4µM	?	.	/	/
C=CC[N+]1(C)CC[C@]23c4c5ccc(O)c4O[C@H]2C(=O)CC[C@@]3(O)[C@H]1C5 (stereo partly specified)	?	.	?	.	1.58µM
CCOc1ccc(C2CC(c3c(O)n(C)c(=O)n(C)c3=O)=NN2)cc1 (stereo unspecified)	.	?	.	.	?
COc1ccc(CCNCc2ccc(C)s2)cc1OC	.	.	.	.	.
COc1ccc(S(=O)(=O)N2CCOCC2)cc1NC(=O)COC(=O)Cc1ccccc1	.	/	.	.	/
CC(=O)OCC1=C(C(=O)[O-])N2C(=O)[C@@H](NC(=O)CCC[C@@H](N)C(=O)[O-])[C@H]2SC1.[Zn+2]	/	/	/	/	.[12.7 µM]
CN1C(=O)C(=Cc2ccc(Sc3ccccc3)o2)C(=O)N(C)C1=S	50.1µM	/	?	/	/
Cc1ccc(C)c(CN2C(=O)c3ccccc3S(=O)(=O)c3ccc(C(=O)N4CCCCCC4)cc32)c1	.	?	.	/	.
CC(C)NC(=O)C(C)N1CCN(S(=O)(=O)c2ccc3ccccc3c2)CC1 (stereo unspecified)	3.2µM	56µM	40µM	/	25µM
Cn1c(O)c(C=NC(CC(N)=O)C(=O)O)c(=O)n(C)c1=O (stereo unspecified)	/	.	/	.	?
NC(CO)Cc1ccccc1 (stereo unspecified)	/	/	/	/	.[2.33 µM]
S=c1[nH]nc(-c2ccccc2)n1CC1CCCO1 (stereo unspecified)	39.8µM	.	.	/	?
CC(C)C(Br)C(=O)NC(N)=O (stereo unspecified)	/	/	/	/	.
CC(C)n1cnc2c(C(=O)N[C@H]3CN4CCC3CC4)cc(Cl)cc21	/	/	/	/	.
c1cncc(C2CCCCN2)c1 (stereo unspecified)	.	.	.	.	.
COC(=O)CCCc1[se]c2ccccc2c1I	/	/	/	/	.
COc1cccc(CNCCc2cccc(F)c2)c1OC	28µM	79µM	?	.[2.29 µM]	.[0.501 µM]
CCn1cc(C(=O)NCCc2ccc(OC)c(OC)c2)c(=O)c2cc(S(=O)(=O)N(C)C3CCCCC3)ccc21	.	/	.	/	?
O=C1NC(=O)N(c2ccccc2)C(=O)/C1=C/C=C/c1ccco1	.	.	.	/	35µM
NC1=N[C@H](O)[C@H]2C3O[C@]4(O)O[C@H](C(O)[C@@]2(N1)[C@@H]4O)C3(O)CO (stereo partly specified)	/	/	/	/	.
Nc1c2c(nc3sc4c(c13)CCCC4)CCCC2	.	.	.	.	/
Cc1ccc(C=C2C(Cl)=C(Cl)C(Cl)=C2Cl)cc1	14µM	20µM	16µM	3.2µM	8.9µM
NC(=O)c1ccc(N=Nc2c(O)[nH]c(=O)[nH]c2=O)cc1	/	.	/	.	.
SMILES	JMJD2A Tudor	BAZ2B inh	HP1b chromo inh	L3MBTL1 block	G9a block
NC1CCc2cc(O)c(O)cc2C1 (stereo unspecified)	11µM	.	?	.	1.5µM
CN1C(=O)C(=Cc2ccc(Sc3ccccc3)o2)C(=O)N(C)C1=O	.	.	.	.	8.91µM
CN1C[C@H](C(=O)NC2(C)OC3(O)[C@@H]4CCCN4C(=O)[C@H](Cc4ccccc4)N3C2=O)CC2c3cccc4[nH]cc(c34)C[C@H]21 (stereo partly specified)	?	/	.	/	/
CCOC(=O)c1c(C)n(Cc2ccco2)c2ccc(OC)cc12	.	.	.	.	.
C=C(C)[C@H]1O[C@H]2CC[C@@]3(C)[C@@](O)(CC[C@H]4[C@@H]5OC(C)(C)[C@H]6C[C@@H]7C(=C)Cc8c(Cl)cc9[nH]c(c5c9c8[C@@]76O)[C@@]43C)[C@]23O[C@@H]3[C@H]1O	/	/	/	/	.
O=C1NC(=O)C(=Cc2ccc(OCCOc3ccc([N+](=O)[O-])cc3)cc2)C(=O)N1	50.1µM	44.7µM	.	39.8µM	22.4µM
C[C@@H]1O[C@H](C[N+](C)(C)C)CS1	/	/	/	/	2µM
O=C1C(c2ccccc2)=C(N2CC2)c2ccccc21	45µM	35µM	20µM	.	40µM
Nc1c(C(=O)NC2CCCC2)c2nc3ccccc3nc2n1CC1CCCO1 (stereo unspecified)	.	.	.	.	.
CN[C@@H](C)[C@H](O)c1ccccc1	/	/	/	/	0.0447µM
Cc1ccsc1/C=C1\C(=O)NC(=S)N(C)C1=O	89.1µM	?	.	.	7.94µM
C=CCN1CC[C@@]2(C)c3cc(O)ccc3CC1[C@@H]2C	.	.	.	/	45µM!
COc1cccc(CNCCc2ccc3c(c2)OCO3)c1OC	79µM	56µM	.	.[2.29 µM]	.[0.501 µM]
Cn1c(O)c(C=Nc2ccccc2)c(=O)n(C)c1=O	.	.	.	/	.
CCc1nc(SC)ncc1C(=O)Nc1ccc(Cl)cc1C(=O)c1ccccc1	.	.	.	/	.
C=CC[N+]1(C)CCC23c4c5ccc(O)c4O[C@H]2C(=O)CC[C@@]3(O)C1C5 (stereo partly specified)	/	/	/	/	.
Oc1ccc2ccccc2c1CN1CC=C(c2ccccc2)CC1	.	.	.	.	44.7µM
CCOc1cc(CNCCc2cccc(F)c2)ccc1OC	1.4µM	45µM	71µM	/	22µM
N#Cc1cccc(NC(=O)N2CC3(CCN(C(=O)Oc4ccccc4)CC3)C2)c1	/	/	/	/	.[12.7 µM]
c1ccc(N2CC[C@@]3(CCCNC3)C2)cc1	/	/	/	/	.[12.7 µM]
Fc1ccccc1-c1n[nH]c(=S)n1Cc1ccccc1	22.4µM	.	.	/	3.55µM
COC(=O)[C@]1(C)N[C@H](CN(C)S(=O)(=O)c2ccc(-c3ccccc3)cc2)[C@@H]2C(=O)N(Cc3ccccc3)C(=O)[C@@H]21	.	/	.	.	/
CCCCC/C=C\C/C=C\C/C=C\C/C=C\CCCC(=O)NCCc1ccc(O)c(O)c1	/	/	/	/	11.2µM
O=C(O)c1ccc(N=Cc2c(O)n(Cc3ccc(F)cc3)c(=O)[nH]c2=O)cc1	.	.	.	.	.
C#C[C@]1(O)CC[C@H]2[C@@H]3CCC4=Cc5nc6nc7ccccc7n6cc5C[C@]4(C)[C@H]3CC[C@@]21C	.	.	.	.	25µM
SMILES	JMJD2A Tudor	BAZ2B inh	HP1b chromo inh	L3MBTL1 block	G9a block
Cc1ccc(NC(=O)Cn2c(=O)cc(-c3ccccc3)c3c(C)nn(C)c32)c(Cl)c1	.	.	.	/	.
OCCNCCc1c[nH]c2ccc(OCc3ccccc3)cc12	40µM	?	.	/	?
Cc1ccc(C(C)C)c(OCC(=O)N2CCN(CCc3ccncc3)CC2)c1	.	.	.	/	.
CC(C)CCNC(=O)CN1C(=O)CN=C(c2ccccc2)c2ccccc21	.	.	.	/	.[12.7 µM]
Cc1ccccc1-n1nc(C)c2c1NC(=O)CSC2c1ccc(Cl)cc1 (stereo unspecified)	.	?	.	/	12.6µM
O=C(O)/C=C/CO	/	/	/	/	.
C[N+]1(C)CCc2cc3c(cc2[C@H]1[C@@H]1OC(=O)c2c1ccc1c2OCO1)OCO3	25.1µM!	?	.	.	22.4µM!
Nc1c2c(nc3sc4c(c13)CCCC4)CCCCC2	79.4µM	.	.	.	?
